Laboratory results: PubChem BioAssay AID1159580 (chemical genetic matrix, 2015)
“And” between values parts separate entries of the source, which are not always exact repeats. Identical values can stand only once. About 2,000 (36%) of roughly 5,500 compounds were called active. Another 18% or so got no clear call; they are omitted. No stated cut-off is given here; in the data, active means normalized growth mostly below about 0.91 (no sharp cut-off); inconclusive means no clear call, values can overlap the other calls; inactive means mostly above about 0.92. The list shows a part of the results.

Assay: chemical genetic growth profiling, strain panel (AID 1159580);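 further: tested at 20 µM; growth read once vehicle control cultures reached saturation at 30 °C; 1 = growth at the plate median or of vehicle wells; lower values mean less growth of the strain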
Conditions: S. cerevisiae deletion strains, growth OD

Measured: normalized growth

CCN(CC)CCOC(=O)C1(C2CCCCC2)CCCCC1
inactive: locus YAL021C, strain ccr4, hits give low values 0.925 | locus YAL026C, strain drs2, hits give low values 0.97 | locus YAL030W, strain snc1, hits give low values 0.985 | locus YAL040C, strain CLN3, hits give low values 1.01 | locus YBL061C, strain skt5, hits give low values 0.99 | locus YBR009C, strain hhf1, hits give low values 0.97 | locus YBR021W, strain FUR4, hits give low values 0.862 | locus YBR023C, strain chs3, hits give low values 0.972 | locus YBR171W, strain sec66, hits give low values 0.987 | locus YBR229C, strain ROT2, hits give low values 1.01 | locus YBR231C, strain swc5, hits give low values 0.998 | locus YBR279W, strain paf1, hits give low values 0.973 | locus YCL011C, strain gbp2, hits give low values 0.928 | locus YCL016C, strain dcc1, hits give low values 0.95 | locus YCL029C, strain bik1, hits give low values 0.99 | locus YCL061C, strain MRC1 (second series), hits give low values 0.998 | locus YCL069W, strain vba3, hits give low values 0.996 | locus YCR088W, strain abp1, hits give low values 0.988 | locus YDL005C, strain med2, hits give low values 0.985 | locus YDL035C, strain GPR1, hits give low values 1.02 | locus YDL040C, strain nat1, hits give low values 0.99 | locus YDL074C, strain BRE1, hits give low values 0.965 | locus YDL101C, strain DUN1, hits give low values 0.998 | locus YDL134C, strain PPH21, hits give low values 1.02 | locus YDL185W, strain tfp1, hits give low values 1 | locus YDL192W, strain arf1, hits give low values 0.985 | locus YDR001C, strain nth1, hits give low values 0.979 | locus YDR069C, strain doa4, hits give low values 0.983 | locus YDR101C, strain arx1, hits give low values 0.995 | locus YDR137W, strain rgp1, hits give low values 1.08 | locus YDR150W, strain NUM1, hits give low values 1.01 and 0.995 | locus YDR159W, strain sac3, hits give low values 0.945 | locus YDR162C, strain NBP2, hits give low values 1.01 | locus YDR195W, strain ref2 0.994 | locus YDR297W, strain sur2, hits give low values 0.99 | locus YDR318W, strain mcm21, hits give low values 0.972 | locus YDR334W, strain swr1, hits give low values 0.98 | locus YDR335W, strain msn5, hits give low values 0.981 | locus YDR363W, strain ESC2, hits give low values 0.971 | locus YDR388W, hits give low values 0.982 | locus YDR392W, strain spt3, hits give low values 0.875 | locus YDR502C, strain sam2, hits give low values 0.956 | locus YEL003W, strain gim4, hits give low values 0.987 | locus YEL037C, strain rad23, hits give low values 0.983 | locus YEL061C, strain CIN8 (second series), hits give low values 0.978 | locus YEL061C, strain CIN8, hits give low values 1 | locus YER002W, strain NOP16, hits give low values 1.02 | locus YER015W, strain faa2, hits give low values 0.944 | locus YER016W, strain bim1, hits give low values 0.969 | locus YER110C, hits give low values 0.988 | locus YER111C, strain swi4, hits give low values 0.993 | locus YER155C, strain BEM2 (second series), hits give low values 0.976 | locus YER155C, strain BEM2, hits give low values 1.01 | locus YER167W, strain BCK2, hits give low values 1.01 | locus YFR010W, strain ubp6, hits give low values 0.972 | locus YGL078C, strain dbp3, hits give low values 0.983 | locus YGL086W, strain mad1, hits give low values 0.971 | locus YGL167C, strain pmr1, hits give low values 0.985 | locus YGL173C, strain kem1, hits give low values 1 | locus YGL227W, strain vid30, hits give low values 0.974 | locus YGL240W, strain doc1, hits give low values 0.984 | locus YGL248W, strain PDE1, hits give low values 0.991 | locus YGL253W, strain hxk2, hits give low values 0.985 | locus YGR078C, strain PAC10, hits give low values 0.972 and 1.05 | locus YGR135W, strain pre9, hits give low values 0.921 | locus YGR252W, strain gcn5, hits give low values 0.889 | locus YHR013C, strain ard1, hits give low values 0.944 | locus YHR027C, strain rpn1, hits give low values 0.968 | locus YHR030C, strain SLT2, hits give low values 1 and 1.05 | locus YHR079C, strain IRE1 (second series), hits give low values 0.982 | locus YHR079C, strain IRE1, hits give low values 1.02 | locus YHR094C, strain hxt1, hits give low values 0.992 | locus YHR129C, strain ARP1, hits give low values 1 | locus YHR142W, strain chs7, hits give low values 0.987 | locus YHR200W, strain rpn10, hits give low values 0.986 | locus YIL066C, strain RNR3, hits give low values 1.01 | locus YIL073C, strain SPO22, hits give low values 0.997 | locus YIL125W, strain kgd1, hits give low values 0.99 | locus YIR030C, strain dcg1, hits give low values 0.997 | locus YJL092W, strain hpr5, hits give low values 0.969 | locus YJL095W, strain BCK1 (second series), hits give low values 0.978 | locus YJL095W, strain BCK1, hits give low values 0.929 and 1.04 | locus YJL115W, strain asf1, hits give low values 0.983 | locus YJL129C, strain trk1, hits give low values 0.98 | locus YJL134W, strain LCB3, hits give low values 1.01 | locus YJL154C, strain vps35, hits give low values 0.982 | locus YJL164C, strain tpk1, hits give low values 0.951 | locus YJL166W, strain qcr8, hits give low values 1 | locus YJL168C, strain set2, hits give low values 0.981 | locus YJL187C, strain SWE1 (second series), hits give low values 0.974 | locus YJR043C, strain POL32, hits give low values 1.06
active: locus YAL013W, strain DEP1, hits give low values 0.892
